Results filed as inconclusive are left out. Activity calls are given as the source filed them. Unless noted, calls follow the shape of the dose curve; as a rule, active = well fitted curve in the direction sought with a large enough effect in the repeat runs; inconclusive = weak or mixed curves; inactive = no such curve, though single readings can be large; an effect the other way counts as inactive or inconclusive.

Test [1] can be described thus: qHTS assay to identify small molecule antagonists of the thyroid receptor (TR) signaling pathway (AID 743065). Also: series mostly up to about 70 µM; nearly all actives have a fitted effect of over 55% in size. The method, boiled down:
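GH3.TRE-Luc rat pituitary cells carrying two TR response elements driving luciferase were plated for 4 h, given compound plus 1 nM T3 (final), and incubated 23.5 h at 37 C. ONE-Glo luminescence measured reporter inhibition; CellTiter-Fluor fluorescence tracked cytotoxicity.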

Test [2] has as its system thyroid hormone receptor (rat, GH3 cells). As to the kind of experiment: qHTS assay to identify small molecule agonists of the thyroid receptor (TR) signaling pathway (AID 743066; calls by dose curve). In general terms: In qHTS, concentration-response curves come from the screen itself.
The target of test [3] is Estrogen receptor (Homo sapiens) (UniProt P03372). As to the kind of experiment: qHTS assay to identify small molecule antagonists of the estrogen receptor alpha (ER-alpha) signaling pathway (AID 743069; active = well fitted curve in the direction sought with a large enough effect in the signal ratio in the repeat runs, not every such curve was filed as active; the % refers to the signal ratio). The method, boiled down:
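HEK293 cells stably carrying an ER-alpha-UAS-bla beta-lactamase reporter were pre-cultured overnight in 2% charcoal-stripped FBS medium. Test compounds in DMSO were added together with 17beta-estradiol for 18 hr at 37C. Read-out was fluorescence after 2 hr with LiveBLAzer B/G FRET substrate at room temperature.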

Test [4] can be described thus: qHTS assay to identify small molecule antagonists of the estrogen receptor alpha (ER-alpha) signaling pathway - cell viability counter screen (AID 743074; calls by dose curve; also: nearly all actives have a fitted effect of over 45% in size).
The target of test [5] is Estrogen receptor (Homo sapiens) (UniProt P03372). The test is described as follows: qHTS assay to identify small molecule agonists of the estrogen receptor alpha (ER-alpha) signaling pathway (AID 743075; calls by dose curve).
Chain of Estrogen receptor (Homo sapiens) (P03372 whole entry, looked up): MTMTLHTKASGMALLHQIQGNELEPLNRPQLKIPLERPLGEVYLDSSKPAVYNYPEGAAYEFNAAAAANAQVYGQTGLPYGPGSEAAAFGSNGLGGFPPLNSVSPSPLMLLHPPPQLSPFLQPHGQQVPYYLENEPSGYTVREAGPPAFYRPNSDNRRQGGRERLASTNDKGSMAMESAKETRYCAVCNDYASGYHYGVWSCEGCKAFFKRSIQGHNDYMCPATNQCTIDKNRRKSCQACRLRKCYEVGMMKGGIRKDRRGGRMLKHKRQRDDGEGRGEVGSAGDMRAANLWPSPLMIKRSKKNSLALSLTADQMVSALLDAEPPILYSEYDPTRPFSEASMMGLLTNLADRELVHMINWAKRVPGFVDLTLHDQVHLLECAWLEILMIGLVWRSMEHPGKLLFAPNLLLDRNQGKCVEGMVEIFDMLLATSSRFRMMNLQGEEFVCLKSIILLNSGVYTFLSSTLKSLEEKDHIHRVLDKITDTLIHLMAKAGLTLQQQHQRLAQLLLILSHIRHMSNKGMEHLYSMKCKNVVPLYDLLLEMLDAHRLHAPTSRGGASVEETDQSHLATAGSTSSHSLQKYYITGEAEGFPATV
Test [6] shares this target. The test is described as follows: qHTS assay to identify small molecule agonists of the estrogen receptor alpha (ER-alpha) signaling pathway using the BG1 cell line (AID 743079). Also: nearly all actives have a fitted effect of over 20% in size.
Test [7] can be described thus: qHTS assay to identify small molecule antagonists of the estrogen receptor alpha (ER-alpha) signaling pathway using the BG1 cell line (AID 743080; calls by dose curve;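 also: BG1 cells stimulated with 17beta-estradiol alongside compound; series mostly up to about 70 µM; nearly all actives have a fitted effect of over 25% in size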). The procedure, abridged: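 Quantitative HTS on the Tox21 10K library: BG1 cells with endogenous ER-alpha and ERE-luciferase reporter, 17beta-estradiol stimulation, 21.5 h compound exposure, luminescence endpoint with parallel fluorescence cytotoxicity counter-read.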

Test [8] in a line: qHTS assay to identify small molecule antagonists of the estrogen receptor alpha (ER-alpha) signaling pathway using the BG1 cell line - cell viability counter screen (AID 743081).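 Also: compound given together with 17beta-estradiol as the ER stimulus; series mostly up to about 70 µM; nearly all actives have a fitted effect of over 45% in size.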
For another test, the target named is Aromatase (Homo sapiens) (UniProt P11511). The test is described as follows: qHTS assay to identify aromatase inhibitors (AID 743083). Also: series mostly up to about 70 µM; nearly all actives have a fitted effect of over 55% in size.
Chain of Aromatase (Homo sapiens) (P11511 whole entry, looked up): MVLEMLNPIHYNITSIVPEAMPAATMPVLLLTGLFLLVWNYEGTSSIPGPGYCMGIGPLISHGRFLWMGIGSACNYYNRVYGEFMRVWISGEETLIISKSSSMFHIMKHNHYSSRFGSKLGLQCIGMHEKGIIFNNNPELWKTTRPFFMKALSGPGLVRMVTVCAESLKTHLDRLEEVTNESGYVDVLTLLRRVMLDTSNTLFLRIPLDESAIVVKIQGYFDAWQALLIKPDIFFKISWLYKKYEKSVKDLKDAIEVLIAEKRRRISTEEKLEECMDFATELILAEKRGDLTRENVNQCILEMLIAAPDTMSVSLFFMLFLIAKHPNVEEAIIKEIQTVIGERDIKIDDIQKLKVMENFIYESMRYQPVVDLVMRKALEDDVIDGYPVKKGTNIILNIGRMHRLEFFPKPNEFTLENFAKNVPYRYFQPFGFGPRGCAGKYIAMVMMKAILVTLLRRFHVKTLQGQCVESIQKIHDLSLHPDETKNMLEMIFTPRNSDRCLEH
Test [9] is described as follows: qHTS assay to identify aromatase inhibitors - cell viability counter screen (AID 743084).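 Also: cells stimulated with testosterone during compound exposure; nearly all actives have a fitted effect of over 55% in size.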
The nature of test [10]: qHTS assay to identify small molecule that activate the aryl hydrocarbon receptor (AhR) signaling pathway - cell viability counter screen (AID 743086).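 Also: HepG2 liver cells carrying the AhR DRE luciferase reporter; series mostly up to about 70 µM; nearly all actives have a fitted effect of over 45% in size.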 The procedure, abridged:
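HepG2-AhR-luc (HG2L7.5c1) cells, 4000/well, were preincubated 5 h at 37C, exposed to compound in qHTS format for 24 hr at 37C, then given CellTiter-Fluor for 30 min; viability was read as fluorescence in the reporter wells.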

The target in test [11] is Peroxisome proliferator-activated receptor gamma (Homo sapiens) (UniProt P37231). As to the kind of experiment: qHTS assay to identify small molecule agonists of the peroxisome proliferator-activated receptor gamma (PPARg) signaling pathway (AID 743094; active = well fitted activation curve with a large enough effect in the signal ratio in the repeat runs, not every such curve was filed as active; the % refers to the signal ratio). The procedure, abridged:
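GeneBLAzer PPARg UAS-bla HEK293H cells were plated, rested 5 h, then exposed to compounds for 17 h at 37C. Beta-lactamase activity was read by LiveBLAzer B/G FRET substrate fluorescence after 1 h at room temperature.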

A short description of test [12]: qHTS assay to identify small molecule antagonists of the peroxisome proliferator-activated receptor gamma (PPARg) signaling pathway - cell viability counter screen (AID 743194). Also: nearly all actives have a fitted effect of over 55% in size. The procedure, abridged:
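PPARg-UAS-bla HEK293H cells were plated, rested 5 h at 37 C, then treated with compounds plus rosiglitazone (50 nM final) for 17 h at 37 C; viability was then read by CellTiter-Glo luminescence after 30 min at room temperature.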

Test [13] can be described thus: qHTS assay for small molecule agonists of the antioxidant response element (ARE) signaling pathway - cell viability counter screen (AID 743203; calls by dose curve; also: nearly all actives have a fitted effect of over 55% in size). The procedure, abridged:
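ARE-bla HepG2 cells were plated, rested 5 h at 37C/5% CO2, then exposed to compounds in DMSO for 16 h. Viability was read as CellTiter-Glo luminescence after 30 min at room temperature, in the same wells as the ARE screen.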

Test [14] can be described thus: qHTS assay for small molecule activators of the heat shock response signaling pathway - cell viability counter screen (AID 743209). Also: nearly all actives have a fitted effect of over 50% in size. The procedure, abridged:
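HSE-bla HeLa cells plated overnight, then exposed to Tox21 compounds (23 nL in DMSO) for 5 h at 37 C. After the bla reporter read, CellTiter-Glo was added in the same wells and luminescence read after 30 min at room temperature.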

The nature of test [15]: qHTS assay for small molecule activators of the heat shock response signaling pathway (AID 743210; active = well fitted activation curve with a large enough effect in the signal ratio in the repeat runs, with a control signal flat, not every such curve was filed as active; the % refers to the signal ratio; also: series mostly up to about 63 µM). The procedure, abridged: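 HSE-bla HeLa cells (beta-lactamase reporter under heat shock response elements) were exposed to compounds for 5 h at 37 C, then loaded with LiveBLAzer B/G FRET substrate for 2.5 h at room temperature before fluorescence reading.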
The nature of test [16]: qHTS assay to identify small molecule agonists of the peroxisome proliferator-activated receptor delta (PPARd) signaling pathway - cell viability counter screen (AID 743211). Also: nearly all actives have a fitted effect of over 55% in size. The procedure, abridged: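 Counter screen for cytotoxicity run in parallel with the PPARd reporter screen. Beta-lactamase reporter HEK293H cells exposed to compounds 17 h; ATP-based CellTiter-Glo luminescence quantified viability.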

The target in test [17] is Aryl hydrocarbon receptor (Homo sapiens) (UniProt P35869). As to the kind of experiment: qHTS assay to identify small molecule that activate the aryl hydrocarbon receptor (AhR) signaling pathway (AID 743085).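 Also: HG2L7.5c1 human HepG2 liver cells with stably integrated DRE-driven firefly reporter; series mostly up to about 70 µM; nearly all actives have a fitted effect of over 15% in size.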 The procedure, abridged: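 Compounds were tested in HepG2 hepatocellular carcinoma cells harbouring a stably integrated luciferase gene under control of 20 DREs. Increased reporter signal after 24 h treatment at 37C was taken as AhR activation.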
Chain of Aryl hydrocarbon receptor (Homo sapiens) (P35869 whole entry, looked up): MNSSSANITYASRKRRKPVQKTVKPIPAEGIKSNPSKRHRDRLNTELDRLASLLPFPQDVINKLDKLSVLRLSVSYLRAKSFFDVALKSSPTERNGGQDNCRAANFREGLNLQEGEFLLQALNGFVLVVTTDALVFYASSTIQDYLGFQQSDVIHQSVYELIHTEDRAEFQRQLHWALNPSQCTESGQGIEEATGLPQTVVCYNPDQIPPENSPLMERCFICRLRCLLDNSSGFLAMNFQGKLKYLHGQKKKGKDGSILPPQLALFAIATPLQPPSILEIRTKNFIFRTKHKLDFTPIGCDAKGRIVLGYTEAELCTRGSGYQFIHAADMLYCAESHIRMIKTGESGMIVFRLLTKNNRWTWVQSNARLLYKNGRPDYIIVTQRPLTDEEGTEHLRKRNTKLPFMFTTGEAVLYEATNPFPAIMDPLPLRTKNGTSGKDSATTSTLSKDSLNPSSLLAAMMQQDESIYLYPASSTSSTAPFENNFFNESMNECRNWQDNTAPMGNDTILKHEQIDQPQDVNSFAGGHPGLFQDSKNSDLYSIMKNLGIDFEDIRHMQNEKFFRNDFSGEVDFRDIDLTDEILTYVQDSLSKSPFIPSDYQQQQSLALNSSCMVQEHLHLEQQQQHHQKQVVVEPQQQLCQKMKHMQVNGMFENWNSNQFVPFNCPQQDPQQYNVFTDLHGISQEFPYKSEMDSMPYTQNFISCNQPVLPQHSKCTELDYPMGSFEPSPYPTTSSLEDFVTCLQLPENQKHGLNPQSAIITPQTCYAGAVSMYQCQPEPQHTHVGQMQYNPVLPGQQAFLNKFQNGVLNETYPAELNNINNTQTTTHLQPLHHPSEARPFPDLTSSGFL

Test [18] is described as follows: qHTS assay for small molecule agonists of the antioxidant response element (ARE) signaling pathway (AID 743202; active = well fitted activation curve with a large enough effect in the signal ratio in the repeat runs, not every such curve was filed as active; the % refers to the signal ratio; also: potency is read from the fitted curve at half-maximal effect). The method, boiled down: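 Read-out: LiveBLAzer B/G FRET substrate fluorescence after 2 h at room temperature, following 16 h compound treatment at 37 C of HepG2 cells carrying an ARE-driven beta-lactamase reporter.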
The target in test [19] is Peroxisome proliferator-activated receptor gamma (Homo sapiens) (UniProt P37231). As to the kind of experiment: qHTS assay to identify small molecule antagonists of the peroxisome proliferator-activated receptor gamma (PPARg) signaling pathway (AID 743191; calls by dose curve; also: series mostly up to about 63 µM; nearly all actives have a fitted effect of over 30% in size). The procedure, abridged:
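GeneBLAzer PPARg UAS-bla HEK293H cells carrying a UAS-driven beta-lactamase reporter were plated at 3000 cells/well, preincubated 5 h at 37C, then given compound for 17 h at 37C; LiveBLAzer B/G FRET substrate was read after 1 h at room temperature.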

Chain of Peroxisome proliferator-activated receptor gamma (Homo sapiens) (P37231 whole entry, looked up): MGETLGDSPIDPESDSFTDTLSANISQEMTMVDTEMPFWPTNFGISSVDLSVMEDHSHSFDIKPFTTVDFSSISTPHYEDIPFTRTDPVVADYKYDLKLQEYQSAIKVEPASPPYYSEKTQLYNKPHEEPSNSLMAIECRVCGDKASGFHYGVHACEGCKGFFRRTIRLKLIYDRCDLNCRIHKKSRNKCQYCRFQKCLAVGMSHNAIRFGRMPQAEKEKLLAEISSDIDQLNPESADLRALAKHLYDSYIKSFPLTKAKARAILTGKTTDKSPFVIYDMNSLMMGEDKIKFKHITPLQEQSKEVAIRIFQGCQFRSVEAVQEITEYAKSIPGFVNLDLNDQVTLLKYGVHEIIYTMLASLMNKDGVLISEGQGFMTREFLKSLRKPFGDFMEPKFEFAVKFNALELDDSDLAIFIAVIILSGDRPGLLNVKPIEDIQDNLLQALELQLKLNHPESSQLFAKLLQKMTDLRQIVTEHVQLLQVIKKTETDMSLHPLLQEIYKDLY

For `NNC(=O)OCc1ccccc1`, the Potency entry in test [1], in test [2], in test [4], in test [5], in test [6] and in [7] was “inactive” in each case. Besides, the Potency result (with Aromatase (Homo sapiens); in test [14]) was “inactive” in each case. The outcome in test [3], in test [8], in test [9], in [10], in [11] and in [12] was inactive. Moreover, the result in [13], in [15] and in [16] was inactive.
For the molecule `CCC(C)(C)C`, the Potency result in test [1], in test [2], in test [4], in test [5], in test [6] and in test [7] was “inactive” each time. For the same molecule, the Potency entry (with Aromatase (Homo sapiens); in test [17]; in test [18]; in test [14]) was “inactive” in each case. Besides, the molecule was classed as inactive in test [3], in [8], in test [10], in [11], in [15] and in test [16].
For the molecule `O=C(CCBr)N1CCN(C(=O)CCBr)CC1`, the Potency entry in [1], in [2], in [4], in [5], in [6] and in test [7] was “inactive” in each case. Besides, the Potency entry (with Aromatase (Homo sapiens); in [17]; in test [14]) was “inactive” in each case. For the same molecule, the molecule was classed as inactive in [3], in test [8], in test [9], in test [10], in [19] and in test [12]. The result in test [13], in test [15] and in test [16] was inactive. Also, in test [18], the Potency is 13.3 µM (active).
`CN(C)CCC[C@@]1(c2ccc(F)cc2)OCc2cc(C#N)ccc21`: the Potency result in test [1], in [2], in test [4], in test [5], in test [6] and in test [7] was “inactive” throughout. In addition, the Potency entry (with Aromatase (Homo sapiens); in [14]) was “inactive” throughout. The molecule was called inactive in test [3], in test [8], in test [9], in test [10], in [11] and in test [12]. Moreover, the molecule was classed as inactive in test [15] and in test [16].
For the molecule `CN(C)c1cc(NC(=O)CNC(C)(C)C)c(O)c2c1C[C@H]1C[C@H]3[C@H](N(C)C)C(=O)C(C(N)=O)=C(O)[C@@]3(O)C(=O)C1=C2O`, the Potency entry in test [1], in test [2], in test [4], in test [5], in test [6] and in test [7] was “inactive” throughout. Also, the Potency result (with Aromatase (Homo sapiens); in test [17]) was “inactive” each time. In addition, the call in test [3], in test [8], in test [9], in test [11], in [19] and in test [12] was inactive. Besides, in test [15], the outcome was inactive.
For the molecule `c1coc(Cn2cccc2)c1`, the Potency entry in test [1], in [2], in test [4], in [5], in test [6] and in test [7] was “inactive” throughout. The Potency result (with Aromatase (Homo sapiens); in test [17]; in test [14]) was “inactive” each time. Moreover, the call in test [3], in [8], in test [9], in [11], in test [12] and in test [13] was inactive. The molecule was classed as inactive in test [16].
On to `CCNC(=O)C(C)OC(=O)Nc1ccccc1` (centres undefined), for which the Potency entry in test [1], in test [2], in test [4], in test [5], in test [6] and in [7] was “inactive” throughout. Further, the Potency result (with Aromatase (Homo sapiens); in test [18]) was “inactive” throughout. The outcome in test [3], in test [8], in [9], in [10], in [11] and in test [12] was inactive. Besides, the call in [13], in [15] and in [16] was inactive.
For the molecule `CCCCCCCC(=O)N(C)C`, the Potency entry in test [1], in test [2], in test [4], in test [5], in test [6] and in test [7] was “inactive” throughout. Moreover, the Potency result (in the test with Aromatase (Homo sapiens); in test [18]; in test [14]) was “inactive” in each case. Moreover, the result in [3], in test [8], in test [9], in test [10], in test [11] and in test [19] was inactive. The molecule was classed as inactive in test [12], in test [13], in [15] and in test [16].
For the molecule `CC(C)C[P+](C)(CC(C)C)CC(C)C`, the Potency result in test [1], in [2], in test [4], in test [5], in test [6] and in test [7] was “inactive” in each case. In addition, the Potency result (with Aromatase (Homo sapiens); in test [18]; in [14]) was “inactive” in each case. The molecule was called inactive in [3], in test [8], in test [9], in [10], in test [11] and in test [19]. Further, the call in [12], in test [13] and in [16] was inactive.
In the case of `CC(=O)OC1CCC(C(C)(C)C)CC1` (centres undefined), the Potency result in test [1], in [2], in [4], in test [5], in [6] and in [7] was “inactive” each time. Further, the Potency entry (with Aromatase (Homo sapiens); in [17]; in test [18]; in test [14]) was “inactive” each time. The result in [3], in test [8], in test [9], in test [10], in test [12] and in test [13] was inactive. The molecule was called inactive in [15].
In the case of `Cc1ccc2cccnc2c1`, the Potency result in [1], in test [2], in [4], in [5], in test [6] and in test [7] was “inactive” throughout. For the same molecule, the Potency entry (with Aromatase (Homo sapiens); in test [17]; in test [18]; in test [14]) was “inactive” in each case. In addition, the outcome in test [3], in test [8], in test [9], in test [11], in [19] and in test [12] was inactive. The molecule was called inactive in test [13], in test [15] and in test [16].
In the case of `C=CCCCCCCCCCCCCCC`, the Potency result in test [1], in test [2], in test [4], in test [5], in test [6] and in test [7] was “inactive” in each case. Also, the Potency entry (with Aromatase (Homo sapiens); in test [17]; in test [14]) was “inactive” throughout. Also, the molecule was called inactive in test [3], in test [8], in test [9], in test [11], in test [19] and in test [12]. Also, the outcome in [13], in test [15] and in [16] was inactive.
For `CCCCOCCCC`, the Potency entry in [1], in [2], in test [4], in test [5], in [6] and in test [7] was “inactive” in each case. The Potency result (with Aromatase (Homo sapiens); in test [17]; in test [18]; in test [14]) was “inactive” throughout. The call in test [3], in [8], in test [9], in [11], in [12] and in test [15] was inactive. In addition, the call in test [16] was inactive.

(Values after PubChem BioAssay (Tox21).)
